Autofluor counter: flagged as autofluorescent in microsphere protease counterscreen; 360,000 compounds, 3.1% hits; compound autofluorescence counterscreen, microsphere flow cytometry; stronger effect = higher value; fluorescence intensity (test concentration not listed); in the data active = fluorescence intensity above about 16000; inconclusive = no clear call, values can overlap the other calls
Anthrax LF prot: inhibitors of Bacillus anthracis lethal factor protease. P15917. multiplex microsphere protease cleavage assay, LF. inhibition, % at 10 µM. 360,000 compounds, 0.12% hits; in the data active = inhibition above about 30%; inconclusive = no clear call, values can overlap the other calls
BH1578 lux ind: inducers of Vibrio cholerae quorum light production without autoinducers | V. cholerae BH1578 lux reporter, luminescence, 6 h | activation, % at 18.7 µM | 350,000 compounds, 0.16% hits | AID 588436; in the data active = activation mostly above about 9.7%, no sharp cut-off; inconclusive = no clear call, values can overlap the other calls; inactive = mostly below about 3.7%
BoNT-F LC inh: BoNT F light chain protease inhibition; inhibition, % at 10 µM; 360,000 compounds, 0.22% hits; Multiplex microsphere protease cleavage assay, flow cytometry; in the data active = inhibition above about 35%, passing the limit was not always enough; inconclusive = no clear call, values can overlap the other calls
BoNT-A LC inh2: BoNT A light chain protease inhibition. multiplex microsphere protease substrate cleavage, flow cytometry. 360,000 compounds, 0.17% hits. inhibition, % at 10 µM; in the data active = inhibition above about 30%; inconclusive = no clear call, values can overlap the other calls
MazF activator: increases E. coli MazEF RNase cleavage of RNA | P0AE70 | FAM/BHQ RNA-DNA oligo cleavage fluorescence, 5 h | activation, % at 20 µM | 350,000 compounds, 0.32% hits; in the data active = activation above about 50%
Target sequence (P0AE70 whole entry, looked up): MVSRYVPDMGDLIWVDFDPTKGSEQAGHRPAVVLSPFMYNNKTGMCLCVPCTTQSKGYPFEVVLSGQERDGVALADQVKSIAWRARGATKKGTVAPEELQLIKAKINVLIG
BoNTA LC inh 2: inhibitors of botulinum neurotoxin A light chain protease. shares compounds with BoNT-A LC inh2. multiplex microsphere protease cleavage assay, flow cytometry. inhibition, % at 10 µM. 150 compounds, 10% hits; in the data active = inhibition above about 24%
LF protease CP2: inhibitors of Bacillus anthracis lethal factor protease; shares compounds with BoNT-A LC inh2; multiplex microsphere protease cleavage assay; inhibition, % at 10 µM; 150 compounds, 7% hits; AID 602327
BoNT-F LC CP2: blocks botulinum neurotoxin F light chain protease; shares compounds with BoNT-A LC inh2; multiplex microsphere protease cleavage assay, flow cytometry; inhibition, % at 10 µM; 150 compounds, 7% hits; AID 602336
Each line names hits and unclear results; the compound was inactive in the other large screens (follow-up assays come after a bar, where shown). Hits are enriched below; roughly 3.9% of the tested compounds scored in any of these assays. Cut-off read from the data, not from the text of the source, unless noted: active = inhibition above about 25%; inactive = the rest.

CCCCNC(=O)C1(C)CCCCN1C(=O)c1ccno1 (centres undefined)	none (no result: MazF activator)
Cc1cc2cc(CNC(=O)c3ccc(S(=O)(=O)N4CCCCC4)cc3)ccc2n1C	BoNT-A LC inh2 79.9 | BoNTA LC inh 2 inactive | LF protease CP2 inactive | BoNT-F LC CP2 inactive
CCN(CC)S(=O)(=O)c1ccc(C(=O)NCc2ccc3c(c2)cc(C)n3C)cc1	BoNT-A LC inh2 80.8 | BoNTA LC inh 2 inactive | LF protease CP2 inactive | BoNT-F LC CP2 inactive
Cn1ccc2c(-c3ccc(C(N)=O)cc3)cc3c(c21)C1CCC3C1 (centres undefined)	none (no result: BH1578 lux ind, MazF activator) | BoNTA LC inh 2 inactive | LF protease CP2 inactive | BoNT-F LC CP2 inactive
CCCCN(C)C(=S)Nc1ccc2nc3n(c(=O)c2c1)CCCCC3	none
NC(=O)CC(NC(=O)Cc1ccc(Cl)cc1)c1ccc(NC2CCCCCCC2)c([N+](=O)[O-])c1 (centres undefined)	none
Cn1ccc2c(-c3ccc(C(F)(F)F)cc3)cc3c(c21)C1CCC3C1 (centres undefined)	none (no result: BH1578 lux ind, MazF activator) | BoNTA LC inh 2 inactive | LF protease CP2 inactive | BoNT-F LC CP2 inactive
N#CCC(=O)Nc1ccc(C(=O)OCC(=O)NC2CCCc3ccccc32)cc1 (centres undefined)	none
CCN(CC)S(=O)(=O)c1cccc(NC(=O)COC(=O)c2cncc(Br)c2)c1	Anthrax LF prot 39.2 | BoNTA LC inh 2 inactive | LF protease CP2 inactive | BoNT-F LC CP2 inactive
Cc1cc2cc(CNC(=O)c3ccc(S(=O)(=O)N4CCCC4)cc3)ccc2n1C	BoNT-A LC inh2 79.7 | BoNTA LC inh 2 inactive | LF protease CP2 inactive | BoNT-F LC CP2 inactive
COc1ccc(C(CNC(=O)C(CCSC)NC(=O)c2ccccc2Cl)N2CCCC2)cc1 (centres undefined)	BoNT-F LC inh 43.1 | BoNTA LC inh 2 inactive | LF protease CP2 inactive | BoNT-F LC CP2 inactive
COc1ccc(Cc2c(-c3ccc(OC)c(OC)c3)nc3cc(C)c(Br)c(C)n23)c(C)c1	none (no result: BH1578 lux ind, MazF activator) | BoNTA LC inh 2 inactive | LF protease CP2 inactive | BoNT-F LC CP2 inactive
CN(CC(=O)NC1CCN(Cc2ccccc2)CC1)S(=O)(=O)c1ccc(Cl)cc1	Anthrax LF prot 54.2, BoNT-F LC inh 74.2 | BoNTA LC inh 2 inactive | LF protease CP2 inactive | BoNT-F LC CP2 inactive
CN1C(=O)[C@H]2[C@@H](c3ccc(C(F)(F)F)cc3)N[C@]3(CCCN(Cc4ccc(Br)cc4)C3=O)[C@H]2C1=O	none
CCOC(=O)Cc1nnc(NC(=O)C2CCCCC2)s1	none
CC1CCN(c2ccc3c(c2)S(=O)(=O)c2cccc(C(=O)NC4CC4)c2C3=O)CC1	none | BoNTA LC inh 2 inactive | LF protease CP2 inactive | BoNT-F LC CP2 inactive
CC1CCN(c2ccc3c(c2)S(=O)(=O)c2cccc(C(=O)NC[C@@H]4CCCO4)c2C3=O)CC1	none | BoNTA LC inh 2 inactive | LF protease CP2 inactive | BoNT-F LC CP2 inactive
Cc1nnc(SCC(=O)N2c3ccccc3Sc3ccccc32)n1N	none
O=C(C1CCCCN1S(=O)(=O)c1ccccc1)N1CCCCC1 (centres undefined)	none
CN1CCN(c2nc3ccccn3c(=O)c2C=O)CC1	none
CC(=O)Nc1cc(-c2ccc(S(C)(=O)=O)cc2)cn2c(-c3ccc(F)c(Cl)c3)cnc12	none (no result: MazF activator)
COc1cc(CC(NC(C)=O)C(=O)NC2CCN(c3nc(OC)nc(OC)n3)CC2)cc(OC)c1 (centres undefined)	none
Cn1ccc2c(-c3ccc(CO)cc3)cc3c(c21)C1CCC3C1 (centres undefined)	none (no result: BH1578 lux ind, MazF activator) | BoNTA LC inh 2 inactive | LF protease CP2 inactive | BoNT-F LC CP2 inactive
Cn1ccc2c(-c3ccc(F)cc3)cc3c(c21)C1CCC3C1 (centres undefined)	none (no result: BH1578 lux ind, MazF activator) | BoNTA LC inh 2 inactive | LF protease CP2 inactive | BoNT-F LC CP2 inactive
COc1ccccc1N(C(=O)c1csnn1)C(C(=O)NC1CCCC1)c1ccccc1 (centres undefined)	none
CN(C)C(Cc1ccc(Cl)cc1)C(=O)c1ccccc1 (centres undefined)	none
Cn1ccc2c(-c3ccc4c(c3)OCCO4)cc3c(c21)C1CCC3C1 (centres undefined)	none (no result: BH1578 lux ind, MazF activator) | BoNTA LC inh 2 inactive | LF protease CP2 inactive | BoNT-F LC CP2 inactive
O=C(COC(=O)c1cncc(Br)c1)NC12CC3CC(CC(C3)C1)C2	Anthrax LF prot 57.5, BoNT-A LC inh2 72.1 (no result: MazF activator) | BoNTA LC inh 2 29.1 | LF protease CP2 29.5 | BoNT-F LC CP2 inactive
COc1ccc(Cc2c(-c3cccc(Cl)c3)nc3ccc(Cl)cn23)c(C)c1	none (no result: BH1578 lux ind, MazF activator)
FC(F)(F)c1cc(Nc2ccccc2)nc(-c2ccccn2)n1	none
CN(C)CCNC(=O)c1cccc2nc3c(ccc4ccccc43)nc12	Anthrax LF prot 42.2, BoNT-A LC inh2 44.4 | BoNTA LC inh 2 inactive | LF protease CP2 inactive | BoNT-F LC CP2 inactive
CCn1c(=S)sc2c(=O)n(CC(=O)Nc3cc(OC)ccc3OC)c(C)nc21	none
C=CCn1c(=O)/c(=C/c2ccc(O)cc2)s/c1=C(/C#N)c1nnc2n1CCCCC2	none
O=C(NC1CCCCC1)c1cccc2c1C(=O)c1ccc(N3CCC(Cc4ccccc4)CC3)cc1S2(=O)=O	Anthrax LF prot 34.1 | BoNTA LC inh 2 inactive | LF protease CP2 inactive | BoNT-F LC CP2 inactive
COc1ccc2[nH]cc(CCNC(=O)C3CCCCC3)c2c1	none
CCc1cccc2c(C(=O)COC(=O)c3ccc(O)cc3)c[nH]c12	none | BoNTA LC inh 2 inactive | LF protease CP2 inactive | BoNT-F LC CP2 36.8
COc1ccc(-c2nc3n(c(=O)c2C#N)CCS3)cc1	none
CN=c1nc(-c2ccccc2)n(-c2ccccc2)s1	BoNT-F LC inh 48.2 | BoNTA LC inh 2 inactive | LF protease CP2 inactive | BoNT-F LC CP2 inactive
O=C(Nc1ccc2c(c1)OCO2)N1CCCC1	none
CC(=O)NS(=O)(=O)c1ccc(NC(=O)c2ccc3c(c2)C(=O)N(CCC(C)C)C3=O)cc1	none
COc1ccc(Cc2c(-c3ccc(OC)c(OC)c3)nc3c(C)cc(Br)cn23)c(C)c1	BoNT-A LC inh2 31.6 (no result: BH1578 lux ind, MazF activator) | BoNTA LC inh 2 inactive | LF protease CP2 inactive | BoNT-F LC CP2 inactive
COc1ccc(-c2cc3c(c4c2ccn4C)C2CCC3C2)cc1F (centres undefined)	none (no result: BH1578 lux ind, MazF activator) | BoNTA LC inh 2 inactive | LF protease CP2 inactive | BoNT-F LC CP2 inactive
CCN(CC(=O)Nc1cc(S(=O)(=O)N2CCCCC2)ccc1C)Cc1ccccc1	Autofluor counter inconclusive
Cc1ccccc1-c1cc2c(c3c1ccn3C)C1CCC2C1 (centres undefined)	none (no result: BH1578 lux ind, MazF activator) | BoNTA LC inh 2 inactive | LF protease CP2 inactive | BoNT-F LC CP2 inactive
CCc1cccc2c(C(=O)COC(=O)c3ccccc3)c[nH]c12	none | BoNTA LC inh 2 inactive | LF protease CP2 inactive | BoNT-F LC CP2 24.9
COc1ccccc1N1CCN(c2ccc3c(c2)S(=O)(=O)c2cccc(C(=O)NCc4cccc(F)c4)c2C3=O)CC1	none | BoNTA LC inh 2 inactive | LF protease CP2 inactive | BoNT-F LC CP2 inactive
CC(=NNc1nc2ccccc2o1)c1cc2ccccc2cn1	Anthrax LF prot 58.9, BoNT-F LC inh 74.3, BoNT-A LC inh2 50.8 | BoNTA LC inh 2 inactive | LF protease CP2 26.0 | BoNT-F LC CP2 53.9

Screening results (PubChem)
